According to PubChem BioAssay (NCATS):
Inconclusive results are not listed. Entries that show only a call come without a potency. Calls of active or inactive are those of the source. Calls come from the whole dose curve; as a rule, active = well fitted inhibition curve with a large enough effect; inconclusive = small, poorly fitted or top-dose-only effect; inactive = flat fitted curve, though single readings scatter.

biological target: Lysine-specific demethylase 5B (Homo sapiens) (UniProt Q9UGL1); experiment: Optimization screen for KDM5B Histone Demethylases FDH coupled qHTS against the LOPAC library (AID 1347166); details: KDM5B demethylation, FDH-coupled NADH fluorescence (FDH is formaldehyde dehydrogenase); series mostly up to 57.5 µM
Sequence (Q9UGL1 whole entry, looked up): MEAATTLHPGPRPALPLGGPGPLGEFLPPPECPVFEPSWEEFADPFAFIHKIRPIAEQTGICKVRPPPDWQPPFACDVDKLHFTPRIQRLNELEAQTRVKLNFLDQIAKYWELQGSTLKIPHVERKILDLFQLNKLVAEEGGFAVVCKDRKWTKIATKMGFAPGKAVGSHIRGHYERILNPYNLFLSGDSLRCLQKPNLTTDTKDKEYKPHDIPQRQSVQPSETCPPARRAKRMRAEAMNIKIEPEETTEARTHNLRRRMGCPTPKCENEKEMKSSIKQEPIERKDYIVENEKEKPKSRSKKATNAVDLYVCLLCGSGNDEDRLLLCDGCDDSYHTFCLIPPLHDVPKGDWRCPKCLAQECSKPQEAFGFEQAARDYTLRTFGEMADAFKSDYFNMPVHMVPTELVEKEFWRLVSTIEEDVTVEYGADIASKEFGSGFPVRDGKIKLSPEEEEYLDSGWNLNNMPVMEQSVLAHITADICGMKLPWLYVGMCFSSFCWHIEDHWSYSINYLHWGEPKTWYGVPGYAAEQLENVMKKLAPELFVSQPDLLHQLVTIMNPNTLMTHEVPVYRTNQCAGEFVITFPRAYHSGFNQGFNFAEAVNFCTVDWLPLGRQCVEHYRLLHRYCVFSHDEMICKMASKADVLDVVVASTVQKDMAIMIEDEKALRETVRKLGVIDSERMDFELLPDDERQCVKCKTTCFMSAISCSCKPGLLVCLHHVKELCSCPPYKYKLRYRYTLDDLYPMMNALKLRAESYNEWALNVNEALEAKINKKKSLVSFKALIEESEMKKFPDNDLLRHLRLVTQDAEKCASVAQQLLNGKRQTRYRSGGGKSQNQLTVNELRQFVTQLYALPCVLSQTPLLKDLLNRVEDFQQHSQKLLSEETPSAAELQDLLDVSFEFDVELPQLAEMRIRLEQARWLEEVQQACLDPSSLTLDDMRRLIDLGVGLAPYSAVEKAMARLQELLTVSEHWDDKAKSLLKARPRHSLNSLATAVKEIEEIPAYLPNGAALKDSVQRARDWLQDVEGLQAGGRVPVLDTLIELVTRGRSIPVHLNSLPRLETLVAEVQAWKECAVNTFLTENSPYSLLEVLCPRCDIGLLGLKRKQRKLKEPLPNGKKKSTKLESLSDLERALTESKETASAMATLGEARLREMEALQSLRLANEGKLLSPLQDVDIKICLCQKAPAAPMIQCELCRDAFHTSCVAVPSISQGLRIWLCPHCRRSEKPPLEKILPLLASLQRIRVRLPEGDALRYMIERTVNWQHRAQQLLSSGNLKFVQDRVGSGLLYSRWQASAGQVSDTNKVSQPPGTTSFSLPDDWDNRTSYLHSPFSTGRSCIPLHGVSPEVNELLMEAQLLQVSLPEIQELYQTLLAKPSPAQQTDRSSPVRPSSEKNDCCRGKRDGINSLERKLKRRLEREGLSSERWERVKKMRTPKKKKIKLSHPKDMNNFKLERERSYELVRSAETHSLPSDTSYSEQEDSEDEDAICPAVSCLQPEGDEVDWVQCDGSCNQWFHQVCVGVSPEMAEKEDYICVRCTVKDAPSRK
Source text: Assay Submitter (PI): Qin Yan, Ph.D. (Yale University) and Xiaodong Cheng, Ph.D. (MD Anderson)
This project was funded as part of the NCI NEXT Program and Chemical Biology Consortium (CBC)
The histone demethylases, KDM5A and KDM5B catalyze the demethylation of lysine 4 on histone H3 (H3K4me3/2). They
are overexpressed in a variety of cancers and have been implicated in cancer cell growth, metastasis, drug resistance, and tumor growth. KDM5A is amplified and overexpressed in breast and gastric cancer; and is translocated in leukemia. While KDM5B is highly expressed in human mammary tumors and breast cancer cell lines, but not in normal adult breast tissue. Moreover, knockdown of KDM5B leads to upregulation of tumor suppressor genes, including BRCA1. The goal of this project is to employ qHTS to identify selective small molecule inhibitors of KDM5A/B demethylase activity to better understand the role of KDM5 in cancer and to develop novel therapies.
We employed an FDH-coupled assay previously reported by Sakurai et al. to monitor in vitro KDM5 demethylase activity. Compounds showing dose response inhibition are re-acquired, validated, and tested for non-specific interference with the formaldehyde dehydrogenase (FDH) counterscreen. True inhibitors are validated using an AlphaLisa secondary screen, which employs an H3K4(me2-1)-specific antibody to monitor demethylation of a biotin-tagged H3K4(me3) peptide substrate. Inhibitors are profiled against KDM4A and KDM6A AlphaLisa counterscreens to determine level of demethylase specificity; and against the TruHits counterscreen to eliminate non-specific inhibitory activity on the AlphaLISA detection method. Selective inhibitors identified from the primary and secondary screening are tested in cells using immunofluorescence to monitor global H3K4 tri-methylation as a measure of KDM5A/B inhibition. This assay is run against the NCGC Lopac collection of about 1,200 compounds to evaluate its amenability to quantitative High Throughput Screening (qHTS) platform.
Early Translation Branch (ETB)
National Center for Advancing Translational Sciences (NCATS), Rockville, MD
National Institute of Health (NIH), Bethesda, Maryland
[1] Sakurai, M et al. A miniaturized screen for inhibitors of Jumonji histone demethylases. Mol Biosyst. 2010 Feb;6(2):357-64. doi: 10.1039/b912993f. Epub 2009 Oct 8.
1536-well Black, solid bottom, medium binding assay plate is purchased from Greiner Bio-one. The enzymes (KDM5B) and substrate (H3K4me3/2) are provided by the principal investigators. The buffer for this assay is composed of 50mM HEPES at pH 7.5 with 0.01% Tween-20.
FDH coupled qHTS protocol:
Three microliter enzyme mix (buffer + 200nM KDM5BDeltaAP final concentration) is dispensed into the assay plate using the BioRAPTR Flying Reagent Dispenser (FRD; Beckton-Dickenson). Compound (at various final concentration) and control solution is pin transferred to the assay plate using the Kalypsys 1536-pin tool apparatus. The assay plate is incubated for 10 min at room temperature followed by addition of 1uL substrate mix (buffer + 100uM ascorbic acid, 50uM ferrous ammonium sulfate, 12.5uM H3K4Me3, 25uM a-ketoglutarate, 0.25 mM NAD+, 0.25 U/mL formaldehyde dehydrogenase using the FRD yielding a total reaction volume of 4 uL. Initial fluorescence (Read1) is detected using the PerkinElmer ViewLux plate reader equipped with 340 nm excitation and 450 nm emission filters. The final fluorescence (Read2) signal is obtained after 30 min of room temperature incubation. Delta RFU is calculated (Read2 - Read1) and is used to generated dose response curves
Potency is the fitted concentration of half-maximal effect.

SMILES	Potency
COc1ccc2[nH]cc(CCN)c2c1	inactive
COc1ccc2[nH]c3c(c2c1)CCNC3	inactive
CCn1cnc2c(Nc3cccc(Cl)c3)nc(N[C@@H]3CCCC[C@@H]3N)nc21	inactive
Cc1o[nH]c(=O)c1CC(N)C(=O)O (stereo not given)	inactive
N[C@@H](Cn1oc(=O)[nH]c1=O)C(=O)O	inactive
C[C@H](Cc1ccc2c(c1)OC(C(=O)O)(C(=O)O)O2)NC[C@H](O)c1cccc(Cl)c1	inactive
CN1CC[C@@]2(C)c3cc(O)ccc3N(C)C12 (stereo not given in full)	2510 nM (active)
NC(=O)COc1c(F)cc(SCCNS(=O)(=O)c2ccccc2)cc1F	inactive
N[C@@H](CCl)C(=O)O	inactive
CCCN(CCC)[C@@H]1CCc2cccc(O)c2C1	inactive
CC12NC(Cc3ccccc31)c1ccccc12 (stereo not given)	inactive
COc1ccc2c(c1)[C@@]13CCCC[C@H]1[C@@H](C2)NCC3	inactive
CP(=O)(O)C1=CCNCC1	inactive
CC(=O)NBr	inactive
CC(C)NP(=O)(NC(C)C)OP(=O)(NC(C)C)NC(C)C	inactive
CO[C@H]1CC=C2CCN3CCC4=C(CC(=O)OC4)[C@]23C1	inactive
CCCN(CCC)C1Cc2cc(OC)c(OC)cc2C1	inactive
NC(=O)c1ccc(OCC(O)CN2CC=C(c3ccc(F)cc3)CC2)cc1 (stereo not given)	inactive
COc1ccc2c(c1)c(CCN1CCOCC1)c(C)n2C(=O)c1cccc(Cl)c1Cl	inactive
OCc1cnc[nH]1	inactive

SMILES	Potency
NCCCP(=O)(O)O	inactive
CN1C2CCC1CC(OC(c1ccccc1)c1ccccc1N)C2 (stereo not given)	inactive
CC(C)(O)[C@@H]1C2OC(=O)[C@@H]1[C@]1(O)C[C@H]3O[C@]34C(=O)O[C@H]2[C@]14C (tested in a mixture with another compound)	inactive
C[N+]1(C)C2CCC1CC(OC(=O)c1c[nH]c3ccccc13)C2 (stereo not given)	inactive
NC(CCCCCP(=O)(O)O)C(=O)O (stereo not given)	inactive
O=[N+]([O-])c1ccc2nc(N3CCNCC3)ccc2c1	inactive
C[N+]1(C)CCN(c2ccccc2)CC1	inactive
N[C@@H](Cn1ccc(=O)[nH]c1=O)C(=O)O	inactive
CCS(=O)(=O)Nc1cccc(C(=C2CCCCC2)c2cnc[nH]2)c1	inactive
C/C(O)=C(\C#N)C(=O)Nc1cc(Br)ccc1Br	inactive
C=CCN1CCC23c4c5ccc(O)c4O[C@H]2C(=O)CC[C@@]3(O)C1C5 (stereo not given in full)	inactive
C#CCN[C@H](C)Cc1ccccc1	inactive
CCN1C[C@@]2(COC)C3[C@@H](OC)C4[C@@H]1C3([C@@H]1C[C@]3(O)[C@H](OC(=O)c5ccccc5)[C@@H]1[C@]4(OC(C)=O)[C@@H](O)[C@@H]3OC)[C@H](OC)C[C@H]2O	inactive
COc1ccc(CNC(=O)/C=C/c2ccc3[nH]cc(CCN(C)C)c3c2)cc1	inactive
CC(C)(C)c1cc(C=C(C#N)C#N)cc(C(C)(C)C)c1O	inactive
C[N+]1(C)CCOC(O)(c2ccc(-c3ccc(C4(O)C[N+](C)(C)CCO4)cc3)cc2)C1 (stereo not given)	inactive
CCN(CCCl)Cc1ccccc1Br	inactive
NC(=O)c1cc(N2CC2)c([N+](=O)[O-])cc1[N+](=O)[O-]	inactive
C[N+](C)(C)CC#CCOC(=O)Nc1cccc(Cl)c1	inactive
COc1ccc2c(c1)C13CCCCC1C(C2)N(C)CC3 (stereo not given)	inactive
